According to the OligoGym collection:

The sequences below were run against TRPM3 (assay: pooled miR-30 sensor sort-seq; sequence = guide strand). Settings: shRNA.
Note: reference of the scale not given here.

Sequence	sensor-assay potency score (higher = more potent)
TTTCTCATTCTGAAGCACGGAG	-0.126
TTCTATACCACCTTTGTCTTTC	0.0572
AATGTCGTCAACCATGTCGTTC	-1.05
TTGTACAATTCCTCTAGTCTGG	-0.181
TTGTCTTTCATATTGACCGAAT	-0.665
TTATTTTACCATCCTCTCGGGT	-0.671

These sequences were tested against TRPM6 in the same assay as above. Settings: shRNA.

Sequence	sensor-assay potency score (higher = more potent)
TATGTTATCACAGAGTTCCTGG	0.658
TAAAACTATGACTCCTAGCGAA	-0.766
TAATTCTTCAACTCTTCTGAGG	-0.79
TTGTATTGTAGAGCTCTTCCAG	-0.0378
TAAATGTAACAGATGATCCAGT	0.213
TAGAACTCATAGACTTTCCTGG	0.494
TAAGTGAGCAATAGGCTCGTGC	-0.42
TATAGATCAATTTTTGAGCAGC	-0.262
TTGAGTAATTCTTCAACTCTTC	-0.179
TTGAGTGTTGTGAGCTTGCTGA	-0.408
TGTTCTTTTGACTTCTTCCTTG	0.00322
TTGTTGTTGTTATACTTCCGGA	-0.714

These sequences were tested against TRPV1 in the same assay as above. Settings: shRNA.

Sequence	sensor-assay potency score (higher = more potent)
TTAAGGAAGCTCTTCTCCGTGT	-0.306
ATGTAGACAAACATGAAACGGC	-0.484
TAGCTGTCCGTGTAGCTGGCGT	-0.712
TTGTCTGTGAGGTGCTTCTTGC	-0.584
ATGCTCGTCACAAACTTCGTGT	-0.192
TAGTAGAGCATGTTGGTCCAGC	-0.185
TTGAGCAGGAGGATGTAGGTGA	1.19
TAACTCGGAAATAGTCTCCAGT	0.133
TAGTAGCTGTCCGTGTAGCTGG	-0.744
TTGGTGTTCCAGGTGGTCCAGT	-0.829
TCGCAGATAAACTTCCTCGGGC	0.131
TTGAAGTAGAAGATGCGCTTGA	0.616

Each sequence was assayed against TSC1 in the same assay as above. Settings: shRNA.

Sequence	sensor-assay potency score (higher = more potent)
ATATTTAACAACATCAGCCGAG	0.191
TAGATATTTCTTCTGTTCCAAA	-1.26
TATCTTTTTCAATACTATCTTC	-0.463
TTCTCTTGTAACTTCAACTGAT	0.432
TGAACTTGCACTCAGACCCTGG	-0.099
TAGCATGGTTATCAACACCAAG	-0.952
TATTTAACAACATCAGCCGAGA	-0.654
TAGCTGTCCAACACTGTCCGGG	-0.0259
TAGATATTGCAGCTTCTTCTTT	-0.827
TAGAGTGACAGAACCTTTGCTG	0.691
